From PubChem BioAssay (NCI)
About 79,000 compounds went through this panel and 15% of them were active in at least one assay; those are over-represented in the sample as a whole. Calls of active or inactive are those of the source. Cut-off read from the data, not from the text of the source: active = growth inhibition above about 70%; inactive = the rest.

How the values were obtained:
[1] = NCI Yeast Anticancer Drug Screen. Data for the rad52 strain (AID 147);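 note: 0% = growth of vehicle-treated control cultures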; details: S. cerevisiae rad52 mutant growth inhibition, hits give high values
Outline: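 Yeast strain carrying a DNA damage repair alteration was exposed to test compounds. Growth inhibition was measured relative to vehicle-treated controls.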

[2] = NCI Yeast Anticancer Drug Screen. Data for the rad50EPP+ strain (AID 151);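 note: 0% = growth of vehicle-treated control cultures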; details: S. cerevisiae rad50 mutant strain, hits give high values
Outline: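 Yeast strain carrying rad50 alteration (rad50EPP+) exposed to compounds; growth inhibition measured relative to vehicle-treated controls.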

[3] = NCI Yeast Anticancer Drug Screen. Data for the rad50 strain (AID 155);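 note: 0% = growth of vehicle-only cultures of the same strain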; details: S. cerevisiae rad50 strain growth inhibition, hits give high values
Outline: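 Compounds were tested on a yeast strain with an engineered DNA damage repair alteration; the reported value is growth inhibition normalised to vehicle treatment.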

[4] = NCI Yeast Anticancer Drug Screen. Data for the mec2-1 strain (AID 157); details: S. cerevisiae mec2-1 strain, hits give high values
Outline: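 mec2-1 yeast strain, carrying an alteration in DNA damage repair or cell cycle control, was exposed to compounds; growth inhibition was measured relative to vehicle-treated controls.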

[5] = NCI Yeast Anticancer Drug Screen. Data for the rad14 strain (AID 159);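 note: 0% = growth of vehicle-treated control cultures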; details: S. cerevisiae rad14 strain growth inhibition, hits give high values
Outline: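 Compound-treated yeast with a defined DNA-repair lesion; growth inhibition normalised to vehicle-treated cultures.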

[6] = NCI Yeast Anticancer Drug Screen. Data for the sgs1 mgt1 strain (AID 161);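 note: 0% = growth of cultures given vehicle only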; details: S. cerevisiae sgs1 mgt1 strain, hits give high values
Outline: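 Growth of a repair-deficient yeast mutant was monitored after compound treatment and expressed as inhibition relative to vehicle-treated cultures.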

[7] = NCI Yeast Anticancer Drug Screen. Data for the CLN2oe strain (AID 163);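 note: 0% = growth of vehicle-only control cultures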; details: S. cerevisiae CLN2oe strain, hits give high values
Outline: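 Yeast cells carrying a defined cell-cycle control alteration were exposed to test compounds. Growth inhibition was scored against vehicle-treated control cultures.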

[8] = NCI Yeast Anticancer Drug Screen. Data for the cln2 rad14 strain (AID 165);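 note: 0% = growth equal to vehicle treated cultures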; details: S. cerevisiae cln2 rad14 strain, hits give high values
Outline: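 Yeast carrying cln2 and rad14 alterations (cell cycle control and DNA damage repair) were exposed to compounds. Growth inhibition was measured against vehicle-treated controls.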

[9] = NCI Yeast Anticancer Drug Screen. Data for the bub3 strain (AID 167); details: S. cerevisiae bub3 mutant strain, hits give high values
Outline: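 Growth of a checkpoint-deficient yeast mutant is measured after compound exposure. Values represent inhibition relative to vehicle.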

[10] = NCI Yeast Anticancer Drug Screen. Data for the wt2 strain (AID 169);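 note: 0% = growth of vehicle-treated yeast cultures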; details: S. cerevisiae wt2 strain growth inhibition, hits give high values
Outline: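 Yeast cells were exposed to test compounds, and growth inhibition was measured relative to vehicle-treated controls.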

[11] = NCI Yeast Anticancer Drug Screen. Data for the mlh1 strain (AID 171);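 note: 0% = growth of vehicle-treated control cultures of the same strain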; details: S. cerevisiae mlh1 strain growth inhibition, hits give high values
Outline: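 Yeast carrying a defined genetic alteration in DNA damage repair or cell cycle control were exposed to test compounds. Growth inhibition was measured relative to vehicle-treated controls.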

[12] = NCI Yeast Anticancer Drug Screen. Data for the sgs1 strain (AID 173);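 note: 0% = growth of vehicle-only control cultures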; details: S. cerevisiae sgs1 mutant, hits give high values
Outline: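 Yeast mutant strains carrying defined defects in DNA damage repair or cell cycle control were exposed to test compounds. Growth inhibition was scored against vehicle-treated controls.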

[13] = NCI Yeast Anticancer Drug Screen. Data for the mlh1 rad18 strain (AID 175); details: S. cerevisiae mlh1 rad18 strain growth inhibition, hits give high values
Outline: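 Growth inhibition of the yeast strain was measured after compound exposure and expressed relative to vehicle-treated controls. The strain carries defined defects in DNA damage repair.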

[14] = NCI Yeast Anticancer Drug Screen. Data for the rad18 strain (AID 177); details: S. cerevisiae rad18 mutant growth inhibition, hits give high values
Outline: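 Yeast carrying a defined DNA damage repair alteration were exposed to compounds. Growth inhibition was expressed relative to vehicle-treated controls.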

[15] = NCI Yeast Anticancer Drug Screen. Data for the mgt1 strain (AID 153); details: S. cerevisiae mgt1 mutant growth inhibition, hits give high values
Outline: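 Yeast mgt1 strain (DNA repair/cell-cycle alteration panel) exposed to compounds; growth inhibition measured relative to vehicle-treated controls.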

[16] = at 5.0 µM (retest, dose inferred, filed as 0.5)
[17] = at 50.0 µM (retest, dose inferred, filed as 5.0)

Measured: growth inhibition

CCN(CC)CC(O)C1CCC(c2ccccc2)CC1 (stereo unspecified)
active: [1]; at 100.0 µM 78% | [3]; [17] 78% | [3]; at 50.0 µM 84.8% | [3]; at 100.0 µM 83% | [4]; [17] 76% | [4]; at 100.0 µM 79% | [5]; at 33.0 µM 89% | [5]; at 100.0 µM 98% | [6]; [17] 95% | [6]; at 50.0 µM 92.7% | [7]; at 100.0 µM 80% | [8]; [17] 70% | [9]; [17] 87% | [9]; at 50.0 µM 83% | [9]; at 100.0 µM 84% | [10]; at 100.0 µM 83% | [11]; at 100.0 µM 91% | [12]; at 33.0 µM 72% | [12]; at 100.0 µM 93% | [13]; [17] 86% | [14]; at 100.0 µM 78%
inactive: [1]; at 1.2 µM 2% | [1]; at 3.7 µM 11% | [1]; at 11.0 µM 22% | [1]; at 33.0 µM 52% | [2]; at 1.2 µM 4% | [2]; at 3.7 µM 6% | [2]; at 11.0 µM 15% | [2]; at 33.0 µM 23% | [2]; at 100.0 µM 68% | [3]; at 1.2 µM 5% | [3]; at 3.7 µM 12% | [3]; [16] 13% | [3]; at 11.0 µM 22% | [3]; at 33.0 µM 61% | [4]; at 1.2 µM 3% | [4]; at 3.7 µM 12% | [4]; [16] 11% | [4]; at 11.0 µM 16% | [4]; at 33.0 µM 42% | [4]; at 50.0 µM 36% | [5]; at 1.2 µM 13% | [5]; at 3.7 µM 34% | [5]; at 11.0 µM 41% | [6]; [16] 31% | [7]; at 1.2 µM 6% | [7]; at 3.7 µM 10% | [7]; at 11.0 µM 41% | [7]; at 33.0 µM 55% | [8]; [16] 28% | [8]; at 50.0 µM 65.3% | [9]; at 1.2 µM 1% | [9]; at 3.7 µM 8% | [9]; [16] 27% | [9]; at 11.0 µM 30% | [9]; at 33.0 µM 64% | [10]; at 1.2 µM 3% | [10]; at 3.7 µM 9% | [10]; at 11.0 µM 16% | [10]; at 33.0 µM 45% | [11]; at 1.2 µM 3% | [11]; at 3.7 µM 10% | [11]; at 11.0 µM 24% | [11]; at 33.0 µM 62% | [12]; at 1.2 µM 3% | [12]; at 3.7 µM 16% | [12]; at 11.0 µM 32% | [13]; [16] 36% | [13]; at 50.0 µM 68.9% | [14]; at 1.2 µM 7% | [14]; at 3.7 µM 12% | [14]; at 11.0 µM 13% | [14]; at 33.0 µM 32%

Cc1c(-c2ccccc2)[nH]c2ccccc12
inactive: [15]; at 1.2 µM -19% | [15]; at 3.7 µM -12% | [15]; at 11.0 µM -11% | [3]; at 1.2 µM -4% | [3]; at 3.7 µM -8% | [3]; [16] 33% | [3]; at 11.0 µM -12% | [4]; at 1.2 µM -2% | [4]; at 3.7 µM 8% | [4]; [16] 48% | [4]; at 11.0 µM -2% | [5]; at 1.2 µM -2% | [5]; at 3.7 µM 0% | [5]; at 11.0 µM 2% | [6]; [16] -1% | [7]; at 1.2 µM 5% | [7]; at 3.7 µM 3% | [7]; at 11.0 µM 1% | [8]; [16] 51% | [9]; at 1.2 µM -6% | [9]; at 3.7 µM -7% | [9]; [16] 22% | [9]; at 11.0 µM -15% | [10]; at 1.2 µM 10% | [10]; at 3.7 µM 5% | [10]; at 11.0 µM 6% | [10]; at 33.0 µM 68% | [11]; at 1.2 µM 7% | [11]; at 3.7 µM 8% | [11]; at 11.0 µM 6% | [12]; at 1.2 µM 14% | [12]; at 3.7 µM 19% | [12]; at 11.0 µM 14% | [13]; [16] 38%
active: [15]; at 33.0 µM 95% | [15]; at 100.0 µM 98% | [3]; at 33.0 µM 95% | [3]; [17] 81% | [3]; at 50.0 µM 91.3% | [3]; at 100.0 µM 98% | [4]; at 33.0 µM 94% | [4]; [17] 85% | [4]; at 50.0 µM 92.5% | [4]; at 100.0 µM 98% | [5]; at 33.0 µM 95% | [5]; at 100.0 µM 98% | [6]; [17] 99% | [6]; at 50.0 µM 93.5% | [7]; at 33.0 µM 98% | [7]; at 100.0 µM 99% | [8]; [17] 99% | [8]; at 50.0 µM 92.3% | [9]; at 33.0 µM 95% | [9]; [17] 98% | [9]; at 50.0 µM 91.8% | [9]; at 100.0 µM 98% | [10]; at 100.0 µM 99% | [11]; at 33.0 µM 96% | [11]; at 100.0 µM 98% | [12]; at 33.0 µM 97% | [12]; at 100.0 µM 100% | [13]; [17] 96% | [13]; at 50.0 µM 91.2%

CCN1/C(=C/c2ccc3ccccc3[n+]2CC)C=Cc2ccccc21
inactive: [1]; at 1.2 µM -19% | [1]; at 3.7 µM -14% | [2]; at 1.2 µM 4% | [2]; at 3.7 µM 6% | [2]; at 11.0 µM 8% | [2]; at 33.0 µM 67% | [3]; at 1.2 µM -3% | [3]; at 3.7 µM -2% | [4]; at 1.2 µM -3% | [4]; at 3.7 µM 16% | [5]; at 1.2 µM -27% | [5]; at 3.7 µM 1% | [6]; [16] 7% | [7]; at 1.2 µM 0% | [7]; at 3.7 µM 10% | [8]; [16] 58% | [9]; at 1.2 µM -3% | [9]; at 3.7 µM 37% | [9]; [16] 42% | [10]; at 1.2 µM -32% | [10]; at 3.7 µM -20% | [10]; at 11.0 µM 57% | [11]; at 1.2 µM -27% | [11]; at 3.7 µM -15% | [11]; at 11.0 µM 41%
active: [1]; at 11.0 µM 87% | [1]; at 33.0 µM 98% | [1]; at 100.0 µM 98% | [2]; at 100.0 µM 92% | [3]; [16] 99% | [3]; at 11.0 µM 81% | [3]; at 33.0 µM 97% | [3]; [17] 97% | [3]; at 50.0 µM 90.5% | [3]; at 100.0 µM 96% | [4]; [16] 99% | [4]; at 11.0 µM 98% | [4]; at 33.0 µM 99% | [4]; [17] 98% | [4]; at 50.0 µM 92% | [4]; at 100.0 µM 99% | [5]; at 11.0 µM 98% | [5]; at 33.0 µM 98% | [5]; at 100.0 µM 98% | [6]; [17] 98% | [6]; at 50.0 µM 93% | [7]; at 11.0 µM 94% | [7]; at 33.0 µM 99% | [7]; at 100.0 µM 98% | [8]; [17] 100% | [8]; at 50.0 µM 90.9% | [9]; at 11.0 µM 96% | [9]; at 33.0 µM 98% | [9]; [17] 99% | [9]; at 50.0 µM 91% | [9]; at 100.0 µM 98% | [10]; at 33.0 µM 98% | [10]; at 100.0 µM 98% | [11]; at 33.0 µM 97% | [11]; at 100.0 µM 97%
